The text below walks through data of PubChem BioAssay.

One experiment deals with Albumin (Bos taurus) (UniProt P02769). Briefly: compounds binding labelled BSA control protein – biochemical, small-molecule microarray, Alexa647 label, 635/667 nm fluorescence, artefact control for SMM control protein annotation, profiling panel (AID 1118).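 Further: score merges 667 nm emission intensity and signal-to-noise per printed compound spot.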 The note with it: BSA-A647 binding, fluorescence 635 nm, higher = more signal.
Chain of Albumin (Bos taurus) (P02769 whole entry, looked up): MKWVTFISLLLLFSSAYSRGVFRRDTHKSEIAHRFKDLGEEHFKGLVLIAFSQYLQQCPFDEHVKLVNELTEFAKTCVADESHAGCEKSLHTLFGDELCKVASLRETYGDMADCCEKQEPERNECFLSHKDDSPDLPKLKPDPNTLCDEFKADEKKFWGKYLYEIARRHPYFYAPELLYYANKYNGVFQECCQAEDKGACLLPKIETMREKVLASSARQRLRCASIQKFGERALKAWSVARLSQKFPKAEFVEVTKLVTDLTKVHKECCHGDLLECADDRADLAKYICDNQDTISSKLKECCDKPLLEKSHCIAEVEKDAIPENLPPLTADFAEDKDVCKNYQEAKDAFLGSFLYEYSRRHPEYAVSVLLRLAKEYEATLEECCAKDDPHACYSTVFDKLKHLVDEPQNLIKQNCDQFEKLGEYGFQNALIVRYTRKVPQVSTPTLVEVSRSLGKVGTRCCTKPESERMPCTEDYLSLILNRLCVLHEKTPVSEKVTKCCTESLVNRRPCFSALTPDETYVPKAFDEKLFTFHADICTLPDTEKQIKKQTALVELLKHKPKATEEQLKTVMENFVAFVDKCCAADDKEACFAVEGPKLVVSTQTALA
A short description of experiment [1]: probe aXIP binding to arrayed compounds – biochemical, NeuroSMM set, 635/667 nm fluorescence, primary screen (AID 1119).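 Further: probe is the protein aXip251-270 applied at 1 µg/mL to compound-printed slides; binding of probe to printed compounds measured as 667 nm fluorescence plus signal to noise.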 The conditions noted are these: small-molecule microarray, higher = more signal, called active from +8 up or from −8 down.
The nature of experiment [2]: probe aNOTCH3 binding on compound microarray – biochemical, small-molecule microarray, 635/667 nm fluorescence, primary screen (AID 1120).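 Further: probe is a biotin-tagged antibody raised against NOTCH3 rather than NOTCH3 protein; score merges spot fluorescence near 667 nm with spot signal to noise.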 The conditions noted are these: higher = more signal.
Experiment [3] is described as follows: probe aNOTCH2 binding on compound microarray – biochemical, small-molecule microarray, 635/667 nm fluorescence, primary screen (AID 1121).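 Further: score merges feature fluorescence read at 667 nm with its signal to noise.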 The note with it: higher = more signal.
Experiment [4] concerns the target Carbonic anhydrase 2 (Homo sapiens) (UniProt P00918). Nature of the experiment: compounds binding carbonic anhydrase 2 – biochemical, small-molecule microarray, Alexa647-labelled CAII, profiling panel (AID 1122). The conditions noted are these: CAII-A647 binding fluorescence, higher = more signal.
The nature of experiment [5]: COS7 lysate on small-molecule microarray, probe aHis, 635 nm (AID 1123).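 Further: z-score combines 667nm fluorescence intensity with signal-to-noise per printed compound spot.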 The conditions noted are these: COS7 cell lysate, fluorescence, higher = more signal.
Experiment [6] can be described thus: probe aLAP1 signal on lysate-treated microarray – cell lysate, small-molecule microarray, COS7 lysate, primary screen (AID 1124).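 Further: lysate comes from COS7 cells expressing LAP1 and is applied at 0.3 µg/mL; score merges spot fluorescence near 667 nm with signal-to-noise over triplicate slides.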 The conditions noted are these: probe aLAP1, fluorescence, higher = more signal.
The next experiment has as its system Sam68 (KHDRBS1). Briefly: compounds binding KHDRBS1 protein – biochemical, small-molecule microarray, 635 nm fluorescence, primary screen (AID 1125).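 Further: score merges 667 nm channel intensity with signal to noise over triplicate slides.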 The conditions noted are these: higher = more signal.
The test system of experiment [7] is Chordin-like protein 2 (CHRDL2). Briefly: compounds binding chordin-like 2 – biochemical, small-molecule microarray, 635 nm fluorescence, primary screen (AID 1126).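 Further: printed compound slides probed with Chrdl2 protein at 4 µg/mL for 1 h at 4 C; score merges 667 nm emission intensity with signal to noise over three replicate slides.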 The conditions noted are these: fluorescence 635 nm, higher = more signal.
Experiment [8] addresses Concanavalin-A (Canavalia ensiformis) (UniProt P02866). Nature of the experiment: compounds binding concanavalin A lectin – biochemical, small-molecule microarray, Alexa647 label, 635 nm, artefact control for SMM control protein annotation, primary screen (AID 1127).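 Further: z combines 667 nm emission intensity with signal-to-noise across three replicate slides.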 The note with it: ConA-A647 binding fluorescence, higher = more signal.
A short description of experiment [9]: compounds binding Alexa647 anti-His antibody – biochemical, small-molecule microarray, 635 nm fluorescence, artefact control for SMM control protein annotation, primary screen (AID 1128).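 Further: score merges feature fluorescence with signal-to-noise for each printed compound spot.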 The conditions noted are these: higher = more signal.
The test system of experiment [10] is Human papillomavirus type 1a E7 protein (residues 1-88). Briefly: HPV1a E7 small-molecule binders, primary screen, biochemical, small-molecule microarray, residues 1-88, 635 nm (AID 1129). The conditions noted are these: small-molecule microarray binding, fluorescence 635 nm; higher = more signal.
The target in experiment [11] is Focal adhesion kinase 1 (Homo sapiens) (UniProt Q05397). Nature of the experiment: PTK2 protein binding on printed compound slides – biochemical, small-molecule microarray, 635/667 nm fluorescence, BSA, DTT, primary screen (AID 1130).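 Further: composite of spot emission at 667 nm and signal to noise over triplicate slides.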 The note with it: 635 nm fluorescence, higher = more signal.
Chain of Focal adhesion kinase 1 (Homo sapiens) (Q05397 whole entry, looked up): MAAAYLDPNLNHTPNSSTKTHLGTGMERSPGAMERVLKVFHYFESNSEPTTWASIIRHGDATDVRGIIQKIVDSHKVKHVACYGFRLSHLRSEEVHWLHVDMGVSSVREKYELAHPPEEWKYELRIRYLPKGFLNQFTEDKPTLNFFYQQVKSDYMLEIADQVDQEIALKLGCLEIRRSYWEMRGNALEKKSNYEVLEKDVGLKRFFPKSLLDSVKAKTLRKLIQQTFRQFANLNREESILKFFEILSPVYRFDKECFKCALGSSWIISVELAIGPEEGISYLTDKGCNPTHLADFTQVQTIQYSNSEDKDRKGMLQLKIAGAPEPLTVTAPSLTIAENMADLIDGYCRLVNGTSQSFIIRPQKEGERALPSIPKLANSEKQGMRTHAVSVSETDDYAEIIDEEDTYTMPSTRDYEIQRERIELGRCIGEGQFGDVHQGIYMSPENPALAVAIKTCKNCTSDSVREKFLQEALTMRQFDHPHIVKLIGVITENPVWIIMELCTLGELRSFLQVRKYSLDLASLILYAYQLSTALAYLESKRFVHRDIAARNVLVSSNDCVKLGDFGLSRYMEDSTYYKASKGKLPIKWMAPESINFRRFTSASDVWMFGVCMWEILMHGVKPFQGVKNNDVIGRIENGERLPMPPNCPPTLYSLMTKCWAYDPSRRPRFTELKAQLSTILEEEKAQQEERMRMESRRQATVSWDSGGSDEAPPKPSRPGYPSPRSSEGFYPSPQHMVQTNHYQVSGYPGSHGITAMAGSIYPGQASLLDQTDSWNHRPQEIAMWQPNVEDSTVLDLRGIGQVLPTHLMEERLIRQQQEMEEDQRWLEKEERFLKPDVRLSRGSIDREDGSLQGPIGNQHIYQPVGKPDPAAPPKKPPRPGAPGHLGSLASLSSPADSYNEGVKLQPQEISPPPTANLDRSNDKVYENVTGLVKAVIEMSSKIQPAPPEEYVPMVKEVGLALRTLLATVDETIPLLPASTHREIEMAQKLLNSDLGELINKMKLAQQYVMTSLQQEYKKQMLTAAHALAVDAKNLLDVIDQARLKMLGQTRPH
Experiment [12] deals with Fibrinogen (Alexa647-labelled). Nature of the experiment: Alexa647-fibrinogen binding to printed small molecules – biochemical, small-molecule microarray, 635/667 nm fluorescence, artefact control for SMM control-protein annotation, profiling panel (AID 1131).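 Further: z-score merges 667 nm fluorescence with per-spot signal-to-noise over triplicate slides.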 The conditions noted are these: fibrinogen-A647 binding fluorescence, higher = more signal.
Experiment [13] addresses Follistatin (Homo sapiens) (UniProt P19883). Briefly: FST protein binding to printed compounds – biochemical, small-molecule microarray, 635/667 nm fluorescence, primary screen (AID 1132). The note with it: 635 nm fluorescence, higher = more signal.
Experiment [14] concerns the target Fibroblast growth factor 2 (Homo sapiens) (UniProt P09038). Nature of the experiment: basic fibroblast growth factor binding to printed compounds – biochemical, small-molecule microarray, 635/667 nm fluorescence, primary screen (AID 1133). The note with it: FGF2, fluorescence 635/667, higher = more signal.
A short description of experiment [15]: JC-1 mitochondrial potential readout, lung cancer cells – cell-based, A549, JC-1 fluorescence, basal, 24 h, 100 nL, profiling panel (AID 1138).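 Further: A549 lung adenocarcinoma cells under basal conditions with no added stimulus; test concentration not given here.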 The conditions noted are these: higher = more signal.
A further experiment concerns Lefty1. Nature of the experiment: Lefty1 protein binding to printed compounds – biochemical, small-molecule microarray, 635/667 nm fluorescence, primary screen (AID 1139). The note with it: fluorescence 635/667, higher = more signal.
Experiment [16] deals with wheat germ agglutinin (Triticum aestivum), Alexa647-labelled. Briefly: Alexa647-WGA lectin binding to printed small molecules – biochemical, small-molecule microarray, 635/667 nm fluorescence, artefact control for SMM control-protein annotation, profiling panel (AID 1140).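 Further: score merges 667 nm feature emission with signal to noise over triplicate slides.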 The conditions noted are these: WGA-A647 binding, 635 nm fluorescence, higher = more signal.
Experiment [17] deals with Luciferin 4-monooxygenase (Photinus pyralis) (UniProt P08659). Nature of the experiment: inhibition of purified Photinus pyralis luciferase – biochemical, luminescence, purified enzyme, 2006 set, primary screen (AID 1141).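 Further: cell-free assay with purified firefly luciferase at 100 ng per well in PBS; test concentration not given here.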 The note with it: purified firefly luciferase, SteadyGlo luminescence, 30 min; higher = more signal, called active from +8 up or from −8 down.
Chain of Luciferin 4-monooxygenase (Photinus pyralis) (P08659 whole entry, looked up): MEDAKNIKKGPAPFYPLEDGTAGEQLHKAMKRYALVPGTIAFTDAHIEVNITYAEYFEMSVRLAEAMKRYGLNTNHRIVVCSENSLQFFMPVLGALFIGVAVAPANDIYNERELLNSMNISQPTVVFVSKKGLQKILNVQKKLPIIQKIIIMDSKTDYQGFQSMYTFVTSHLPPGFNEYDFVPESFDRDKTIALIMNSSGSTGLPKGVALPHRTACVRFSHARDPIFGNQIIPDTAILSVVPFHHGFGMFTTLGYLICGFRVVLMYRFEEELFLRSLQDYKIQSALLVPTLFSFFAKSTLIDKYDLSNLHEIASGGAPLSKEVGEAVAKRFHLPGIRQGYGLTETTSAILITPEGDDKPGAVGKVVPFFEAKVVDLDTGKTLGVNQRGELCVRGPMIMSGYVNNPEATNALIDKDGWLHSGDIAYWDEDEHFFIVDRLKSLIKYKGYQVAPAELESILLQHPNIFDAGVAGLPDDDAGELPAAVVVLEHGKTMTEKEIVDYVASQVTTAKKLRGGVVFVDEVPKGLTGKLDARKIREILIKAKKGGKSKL

Active and inactive are the calls of the source.

Chain of Fibroblast growth factor 2 (Homo sapiens) (P09038 whole entry, looked up): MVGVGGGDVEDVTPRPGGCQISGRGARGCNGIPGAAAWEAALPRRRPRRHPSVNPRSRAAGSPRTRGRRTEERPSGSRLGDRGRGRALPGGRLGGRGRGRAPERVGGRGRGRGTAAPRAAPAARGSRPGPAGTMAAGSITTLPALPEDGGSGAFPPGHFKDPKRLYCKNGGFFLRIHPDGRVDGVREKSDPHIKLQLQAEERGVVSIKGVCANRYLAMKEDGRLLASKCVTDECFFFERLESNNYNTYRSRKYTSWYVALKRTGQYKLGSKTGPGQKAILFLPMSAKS
Chain of Concanavalin-A (Canavalia ensiformis) (P02866 whole entry, looked up): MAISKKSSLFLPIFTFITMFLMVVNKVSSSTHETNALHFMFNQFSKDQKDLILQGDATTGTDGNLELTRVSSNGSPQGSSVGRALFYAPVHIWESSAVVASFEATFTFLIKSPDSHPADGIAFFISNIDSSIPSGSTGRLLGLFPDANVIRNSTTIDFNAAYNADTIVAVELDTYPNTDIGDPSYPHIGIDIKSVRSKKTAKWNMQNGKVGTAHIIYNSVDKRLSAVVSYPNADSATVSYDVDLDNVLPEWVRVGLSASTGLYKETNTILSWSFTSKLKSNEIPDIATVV
Chain of Follistatin (Homo sapiens) (P19883 whole entry, looked up): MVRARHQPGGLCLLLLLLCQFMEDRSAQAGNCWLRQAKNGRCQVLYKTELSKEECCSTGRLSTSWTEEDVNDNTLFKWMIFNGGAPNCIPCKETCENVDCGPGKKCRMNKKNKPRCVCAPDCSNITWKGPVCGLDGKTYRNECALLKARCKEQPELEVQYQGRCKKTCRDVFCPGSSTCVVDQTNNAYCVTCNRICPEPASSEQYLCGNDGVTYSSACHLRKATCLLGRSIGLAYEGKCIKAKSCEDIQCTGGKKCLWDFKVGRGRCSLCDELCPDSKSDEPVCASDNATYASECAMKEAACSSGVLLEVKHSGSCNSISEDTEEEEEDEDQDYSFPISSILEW

Regarding `C[C@@H]1C=CCC(=O)OC[C@H](C)C(=O)N[C@@H](C)C(=O)OC1`, the composite z-score with Albumin (Bos taurus) was -0.171; in experiment [2], -0.0647; in [3], -0.144; in experiment [4], -0.385; in [5], -0.466; in [6], 0.369. Besides, the composite z-score with Sam68 (KHDRBS1) is 0.175; in [7], 0.71; in experiment [8], 0.155; in experiment [9], -0.181; in experiment [10] it was -0.479; in experiment [11], 1.32. Also, the composite z-score in experiment [12] is -0.096; in experiment [13], 0.302; in experiment [14] it was 1.09; in the experiment with Lefty1 it was 0.921; in [16], -0.323. The composite Z-score in [1] is 0.215 (inactive). Further, the z-score in experiment [15] was -0.944; in experiment [17] it was 1.04 (inactive).
`COc1ccc(CCNC(=O)[C@@H]2c3ccccc3C(=O)N(c3ccc(C)cn3)[C@H]2c2ccc(CO)cc2)cc1`: the composite z-score with Albumin (Bos taurus) was 0.45; in experiment [2] it was -0.406; in experiment [3], -0.0959; in experiment [4] it was 0.77; in experiment [5] it was 1.5; in experiment [6], 0.539. Besides, the composite z-score is -0.121 in the experiment on Sam68 (KHDRBS1); -1.76 in experiment [7]; -1.45 in [8]; 0.315 in experiment [9]; 0.469 in [10]; -0.34 in [11]. The composite z-score in [12] is -2.21; in [13], -0.25; in experiment [14], -0.609; with Lefty1, -1.17; in experiment [16], -0.293. Also, in experiment [1], the composite Z-score is 0.378 (inactive). Also, the z-score in [15] is -0.61; in experiment [17], 0.85 (inactive).
As for `CCOC(=O)CCN1C(=O)[C@H]2[C@H]3[C@H](O)[C@H](O)CC(=NOC[C@@H](O)COCc4ccco4)[C@@H]3CC[C@H]2C1=O`, the composite z-score in the experiment with Albumin (Bos taurus) was 0.723; in [2], -0.0932; in experiment [3], -0.124; in experiment [4], 0.214; in experiment [5], 0.171; in [6], 0.256. Further, the composite z-score with Sam68 (KHDRBS1) is 0.0665; in [7] it was 0.457; in experiment [8], 0.318; in [9], 1.08; in experiment [10], -0.0069; in [11], 0.144. In addition, the composite z-score is 0.825 in experiment [12]; -0.977 in experiment [13]; 0.225 in experiment [14]; -0.219 in the experiment with Lefty1; 0.0513 in experiment [16]. Further, in [1], the composite Z-score is -0.244 (inactive). The z-score in experiment [15] was 0.928; in [17], 0.542 (inactive).
`CCOC(=O)C1=CCC(c2cc3ccccc3[nH]2)NC1` (stereo not given): the composite z-score came out at 0.653 with Albumin (Bos taurus); 0.173 in [2]; 0.069 in experiment [3]; 0.63 in [4]; 1.7 in [5]; 0.944 in experiment [6]. For the same molecule, the composite z-score in the experiment with Sam68 (KHDRBS1) is 0.689; in experiment [7], 0.215; in experiment [8] it was -0.668; in [9] it was 0.693; in [10], 1.13; in experiment [11], 1.22. In addition, the composite z-score is -0.288 in experiment [12]; 1.12 in [13]; -0.356 in experiment [14]; -0.439 in the experiment with Lefty1; 1.06 in experiment [16]. Moreover, in experiment [1], the composite Z-score is 0.0894 (inactive). Besides, the z-score in [15] is 0.642; in experiment [17], -3.19 (inactive).
For `COCCOC(=O)N1C(=O)[C@@]2(c3cc(C#CC4(O)CCCCCC4)ccc31)[C@H](C(=O)N1CCN(c3ncccn3)CC1)[C@H]1C(=O)O[C@H](c3ccccc3)[C@H](c3ccccc3)N1[C@@H]2c1ccc(OCCO)cc1`, the composite z-score was 0.408 in the experiment with Albumin (Bos taurus); 0.178 in [2]; -0.112 in [3]; 0.375 in [4]; 0.714 in experiment [5]; 0.857 in experiment [6]. The composite z-score in the experiment with Sam68 (KHDRBS1) is 1.3; in [7], 0.659; in experiment [8], 1.18; in [9], 2.08; in experiment [10] it was 1.2; in experiment [11], 0.289. Also, the composite z-score is 0.889 in [12]; 1.29 in [13]; 1.35 in experiment [14]; 0.637 in the experiment with Lefty1; 1.09 in experiment [16]. Moreover, in experiment [1], the composite Z-score is -0.108 (inactive). The figures for the z-score in experiment [15] and in [17] were -1.34 and -2.19 (inactive), respectively.
